Compound activity: PubChem BioAssay, National Center for Advancing Translational Sciences (NCATS)
Most compounds without a hit are left out; they make up all but 19% or so of the library.
TDP1 block = inhibitors of human tyrosyl-DNA phosphodiesterase TDP1; Q9NUW8; recombinant TDP1, AlphaScreen DNA substrate cleavage; Potency, µM (series often up to 130 µM), usual class: inhibitors; 350,000 compounds, 0.28% hits; AID 485290; note: nearly all actives have a fitted effect of over 40% in size
Target sequence (Q9NUW8 whole entry, looked up): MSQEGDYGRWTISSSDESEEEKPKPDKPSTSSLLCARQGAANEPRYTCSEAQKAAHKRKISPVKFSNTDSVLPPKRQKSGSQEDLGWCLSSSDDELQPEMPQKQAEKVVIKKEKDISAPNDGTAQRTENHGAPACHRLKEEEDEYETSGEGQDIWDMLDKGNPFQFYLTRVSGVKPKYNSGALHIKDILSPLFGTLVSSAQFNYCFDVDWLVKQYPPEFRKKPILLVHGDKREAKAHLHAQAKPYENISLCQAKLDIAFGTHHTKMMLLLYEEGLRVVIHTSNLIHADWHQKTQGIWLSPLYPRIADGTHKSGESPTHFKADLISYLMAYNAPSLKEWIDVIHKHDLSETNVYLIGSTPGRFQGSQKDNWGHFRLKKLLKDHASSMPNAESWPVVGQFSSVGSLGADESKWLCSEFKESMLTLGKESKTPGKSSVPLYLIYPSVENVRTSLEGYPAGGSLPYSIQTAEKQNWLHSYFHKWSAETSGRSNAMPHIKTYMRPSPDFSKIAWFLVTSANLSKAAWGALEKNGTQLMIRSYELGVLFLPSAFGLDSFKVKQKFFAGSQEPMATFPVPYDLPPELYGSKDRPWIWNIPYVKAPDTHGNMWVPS
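Tdp1 1 nM final; 15 min RT w/ cpd; substrate 15 nM, 5 min; beads 10 ug/ml, 10 min; AlphaScreen read. Neg ctrl: no enzyme.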
TDP1 cell CPT = DT40-hTDP1 cell growth loss with CPT; chicken DT40 Tdp1-/-;hTDP1 cells + 20 nM CPT, ATP luminescence, 48 h; Potency, µM (series often up to 46.2 µM), hits mostly inhibitors; AID 686979; 420,000 compounds, 12% hits; note: nearly all actives have a fitted effect of over 55% in size
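Chicken DT40 Tdp1-/- cells complemented with human TDP1, 400 cells/well, exposed to compounds plus 20 nM camptothecin for at least 48 h at 37 C; viability read as ATP content by CellTiter-Glo luminescence.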
HepG2 viability = HepG2 cytotoxicity, counter-screen for TGF-b inhibitors; HepG2 CAGA-GFP viability, ATP luminescence, 18 h; Potency, µM (titrated, usually from 46.1 µM), hits mostly cytotoxic; 410,000 compounds, 0.76% hits
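CellTiter-Glo luminescence gave cytotoxicity after 18 hours at 37 degrees C. The cells were HepG2 CAGA-GFP in 1% FBS DMEM, stimulated with 500 pg/mL TGF-beta after compound addition. %Activity was normalised to no-cell wells (complete cell-killing) and DMSO (no toxicity), and curves were fitted and classified.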
TDP1 cell noCPT = qHTS for Inhibitors of human tyrosyl-DNA phosphodiesterase 1 (TDP1): qHTS in cells in absence of CPT. DT40 Tdp1-/- hTDP1 cells, no CPT, ATP luminescence, 48 h. Potency, µM (top dose mostly 46.2 µM), usual class: inhibitors. 420,000 compounds, 15% hits; note: nearly all actives have a fitted effect of over 55% in size
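Stably hTDP1-transfected Tdp1-null chicken DT40 cells were treated with library compounds minus camptothecin and grown for at least 48 hr at 37 °C, after which cellular ATP was quantified by luminescence.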
IL1B secr inh = inhibitors of inflammasome signaling (IL-1 beta secretion) | THP-1 LPS/ATP IL-1B secretion, AlphaLISA, 16 h; active compounds read low | activity change, % at 57.5 µM | 360,000 compounds, 4.7% hits; in the data active = activity change below about -50%; inconclusive = mostly about -30% to -49%
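Secreted IL-1B measured by AlphaLISA bead assay after 16 h compound exposure of THP-1 cells; compounds (final up to 57.5 uM) added 1 h before LPS (250 ng/mL) and ATP (1.25 mM) stimulation; lower signal means less secretion.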
TGFb inhibitor = TGF-b pathway inhibition; Potency, µM (titrated, usually from 46.1 µM), most hits filed as inhibitors; 410,000 compounds, 1.2% hits; HepG2 CAGA-GFP TGF-b/SMAD3 reporter, GFP fluorescence, 18 h; TGF-beta stimulated, 500 pg/mL final; note: nearly all actives have a fitted effect of over 65% in size
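Smad-responsive CAGA-GFP expression was quantified in HEPG2 cells exposed to compounds and 500 pg/mL final TGF-beta for 18 h at 37 degrees C; unstimulated wells defined full inhibition.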
Hits are given with their value; i = inactive; ? = inconclusive; nt = no result shown; ! = a repeat was not active; [ ] = dose if it differs, or a comment. Unless noted, calls come from the whole dose curve; as a rule, active = well fitted curve in the direction sought with a large enough effect; inconclusive = small, poorly fitted or top-dose-only effect, or another doubt; inactive = no such curve, though single readings can be large; an effect the other way counts as inactive or inconclusive.

SMILES	TDP1 block	TDP1 cell CPT	HepG2 viability	TDP1 cell noCPT	IL1B secr inh	TGFb inhibitor
COc1ccc2ccccc2c1/C=N/NC(=O)c1nnn(-c2nonc2N)c1C(C)C	i	i	i	?	i	?
COc1ccc(CC(=O)N(c2ccccc2)c2nc(C)cs2)cc1	i	18.4µM	i	13µM	?	i
COc1ccc(CCNC(=O)Cn2c(=O)c3sccc3n(CC(=O)Nc3cccc(C(F)(F)F)c3)c2=O)cc1OC	i	i	i	i	nt	i
C[C@]12c3[nH]c4ccccc4c3CCN1C(=O)C(CC(=O)NCc1cccc(C(F)(F)F)c1)C[C@@H]2C(=O)N1CCOCC1 (some centres undefined)	i	?	i	?	?	i
COc1ccc2c(c1)C(=O)[C@H](OC(=O)Nc1cc(OC)c(OC)c(OC)c1)[C@@H](c1ccc(OC)c(Br)c1)O2	i	nt	nt	nt	nt	nt
Cc1ccsc1CN(C(=O)c1ccccc1)C1CCS(=O)(=O)C1 (centres undefined)	i	i	i	i	i	i
Cc1ccc(NC(=O)C(NC2CCCc3ccccc32)c2ccccc2)c([N+](=O)[O-])c1 (centres undefined)	i	?	i	23µM	i	i
Cc1ccc(Cl)cc1N1CCN(C(=O)Cn2cnc3onc(-c4ccc(F)cc4)c3c2=O)CC1	i	18.4µM	i	18.4µM	nt	i
CCC(C)COC(=O)C(C#N)c1nc2ccccc2nc1N1CCCCC1 (centres undefined)	i	?	i	16µM	i	i
O=C(CCn1c(=S)[nH]c2ccccc2c1=O)N1CCCCC1	i	i	i	i	i	i
COC(=O)c1ccc(OC)c(CN2CCCN(Cc3ccc(F)cc3)S2(=O)=O)c1	nt	?	i	?	i	i
CN(C(=O)c1ccc(OC2CCN(S(=O)(=O)N(C)C)CC2)cc1)C1CCCCC1	i	21µM	i	?	i	i
Cc1ccc(-c2onc3ccc(Cl)cc23)cc1	i	i	i	?	i	i
COc1cccc(NS(=O)(=O)c2ccc3c(c2)NC(=O)C(C)S3)c1 (centres undefined)	i	?	i	?	i	i
CC(=O)Nc1ccc(S(=O)(=O)Nc2c(NC3CCCCC3)c3ccccc3oc2=O)cc1	i	i	i	?	i	i
CCN1CCN(c2ccc(NC(=O)c3ccc4c(c3)OCCO4)cc2C)CC1	i	i	i	i	?	i
CN(C)CCN(C(=O)c1ccc(S(=O)(=O)N2CCc3ccccc32)cc1)c1nc2ccc(F)cc2s1	i	?	i	i	i	i
Nc1ccc2nn(-c3cccc4ccccc34)nc2c1	i	12µM	i	16µM	i	i
Cc1cccc(N(C(=O)c2snc(C(N)=O)c2N)C(C(=O)NC2CCCC2)c2ccco2)c1 (centres undefined)	i	?	i	?	i	i
Oc1ccc(/C=N/n2c3ccccc3c3ccccc32)cc1	i	?	i	16.4µM	i	?
CC(=O)Nc1cccc(/C(C)=N/NC(=O)c2ccc(NS(=O)(=O)c3cccs3)cc2)c1	i	i	i	i	i	i
COc1cc(/C=C2\SC(=Nc3ccc(O)cc3)NC2=O)cc(OC)c1O	i	21µM	i	5.2µM	i	i
Cc1sc2ncnc(SCC(=O)NCC3CCCO3)c2c1C (centres undefined)	i	0.26µM	i	5.2µM	i	i
CCOC(=O)Cn1nc(C)c(NC(=O)COc2ccc([N+](=O)[O-])cc2)c1C	i	i	i	i	i	i
CC1CCc2nc(NC(=O)Cc3ccc(Cl)cc3)sc2C1 (centres undefined)	i	?	i	18.4µM	nt	15.8µM
SMILES	TDP1 block	TDP1 cell CPT	HepG2 viability	TDP1 cell noCPT	IL1B secr inh	TGFb inhibitor
c1ccc(Nc2cc(Nc3ccccc3)[nH]n2)cc1	i	?	10µM	?	i	16µM
O=C(CC1SC(N2CCCC2)=NC1=O)Nc1ccc(C(=O)Nc2ncccc2O)cc1 (centres undefined)	nt	14.6µM	i	10.3µM	i	?
CCCCCCC(=O)N(O)C1CC(=O)N(c2ccc(F)cc2)C1=O (centres undefined)	i	1.64µM	i	2.91µM	-88.1	17.8µM
NC(=S)NN=Cc1nccc2ccccc12	nt	2.31µM	i	2.06µM	i	i
COc1cc2nc(CN(C)Cc3ccc(SC)cc3)[nH]c(=O)c2cc1OC	i	i	i	i	i	i
CCOc1cc(C(=O)NCC(c2ccc(N(C)C)cc2)N2CCOCC2)cc(OCC)c1OCC (centres undefined)	i	21µM	i	18µM	nt	i
Cn1cccc1C(=O)N1CCC2(CC1)CCN(c1cccc(-c3ccccc3)c1)CC2	nt	16µM	nt	?	nt	nt
COc1cc(OC)nc(Nc2nc(C(N)Cc3ccccc3)cs2)n1 (centres undefined)	nt	?	i	18µM	i	?
O=c1cc(-c2ccc(O)cc2)oc2cc(O)cc(O)c12	i	?	i	5.2µM!	-89	?
CN(Cc1ccccc1)C(=O)c1nc(-c2ccc(Cl)cc2)n2c1CCCCC2	i	?	i	?	nt	?
CN(C)S(=O)(=O)c1cccc(NC(=O)COC(=O)c2cccnc2Cl)c1	i	i	i	i	i	i
CCCc1cc(C(=O)Nc2c(C)nn(Cc3ccc(Cl)c(Cl)c3)c2C)no1	i	13µM	i	26µM	nt	?
C1CCC(Nc2nc3nonc3nc2N2CCSCC2)C1	i	i	i	i	i	i
COc1ccc(NS(=O)(=O)c2cc(NC(=O)c3cccc(OCc4c(C)noc4C)c3)ccc2OC)cc1	i	?	i	23µM	i	i
COc1ccc(CNC(=O)C2CCN(c3nc4ccc(C)cc4[nH]3)CC2)cc1	i	?	i	10µM	nt	i
CCCCC[C@H](C)N1C[C@H](COCc2ccccc2)Oc2cc(N3CC[C@@H](O)C3)ccc2S1(=O)=O	nt	?	nt	?	i	nt
N#Cc1cccc(NC(=O)C2CCN(S(=O)(=O)c3ccc4c(c3)CCCN4C(=O)C3CCC3)CC2)c1	i	?	i	?	nt	i
COc1ccc(-c2cc3cc(OC)c(OC)cc3c(C)n2)cc1	i	?	i	?	i	i
Cc1cccc(N2CC(C(=O)Nc3ccc(N4CCOCC4)cc3)CC2=O)c1C (centres undefined)	i	i	i	i	i	i
